Compound activity deposited in PubChem by The Scripps Research Institute Molecular Screening Center.
ASK1 inh – human ASK1 kinase inhibition, primary screen | Q99683 | AlphaScreen MKK6 phosphorylation by ASK1, luminescence | inhibition, % at 7.44 µM | 0.99% of 22,000 active | AID 1159602; in the data active = inhibition above about 35%;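 also: 0% = median of compound wells and 100% = no enzyme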
Target sequence (Q99683 whole entry, looked up): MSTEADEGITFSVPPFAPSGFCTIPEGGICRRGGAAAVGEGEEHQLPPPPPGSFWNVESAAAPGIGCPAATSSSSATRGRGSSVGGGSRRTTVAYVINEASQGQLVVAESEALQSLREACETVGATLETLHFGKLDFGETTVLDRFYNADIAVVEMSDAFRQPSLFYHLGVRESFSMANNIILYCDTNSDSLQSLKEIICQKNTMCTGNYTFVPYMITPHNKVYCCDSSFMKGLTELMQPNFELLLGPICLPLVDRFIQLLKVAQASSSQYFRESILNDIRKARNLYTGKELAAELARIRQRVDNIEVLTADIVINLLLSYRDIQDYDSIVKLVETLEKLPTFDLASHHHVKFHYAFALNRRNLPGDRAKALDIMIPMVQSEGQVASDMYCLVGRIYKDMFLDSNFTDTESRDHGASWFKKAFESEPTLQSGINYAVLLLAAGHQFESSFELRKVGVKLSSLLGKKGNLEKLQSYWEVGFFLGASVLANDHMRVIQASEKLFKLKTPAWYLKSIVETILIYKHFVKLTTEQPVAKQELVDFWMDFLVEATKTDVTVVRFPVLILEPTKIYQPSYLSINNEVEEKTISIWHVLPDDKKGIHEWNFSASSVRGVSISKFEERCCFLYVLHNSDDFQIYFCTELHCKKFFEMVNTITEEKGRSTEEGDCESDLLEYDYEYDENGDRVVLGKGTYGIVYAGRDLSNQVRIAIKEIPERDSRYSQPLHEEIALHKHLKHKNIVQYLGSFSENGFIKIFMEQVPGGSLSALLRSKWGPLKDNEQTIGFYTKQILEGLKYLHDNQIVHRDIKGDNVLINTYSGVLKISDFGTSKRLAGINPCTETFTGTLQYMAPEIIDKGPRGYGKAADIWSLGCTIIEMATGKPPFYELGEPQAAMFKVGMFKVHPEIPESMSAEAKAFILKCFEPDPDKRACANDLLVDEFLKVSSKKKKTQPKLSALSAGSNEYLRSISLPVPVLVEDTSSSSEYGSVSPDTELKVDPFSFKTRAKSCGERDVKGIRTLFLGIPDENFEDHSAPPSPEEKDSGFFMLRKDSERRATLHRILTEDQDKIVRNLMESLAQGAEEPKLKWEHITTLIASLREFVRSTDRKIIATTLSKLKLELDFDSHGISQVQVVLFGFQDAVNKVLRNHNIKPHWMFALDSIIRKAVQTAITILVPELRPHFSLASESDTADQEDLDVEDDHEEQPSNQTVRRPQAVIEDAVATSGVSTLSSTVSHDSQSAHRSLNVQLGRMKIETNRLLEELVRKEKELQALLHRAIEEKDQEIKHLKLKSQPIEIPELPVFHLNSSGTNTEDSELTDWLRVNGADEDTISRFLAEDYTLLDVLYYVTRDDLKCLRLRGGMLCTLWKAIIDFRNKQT
ULK1 inh – blocks human autophagy kinase ULK1; O75385; AlphaScreen Atg13 phosphorylation by ULK1, luminescence; inhibition, % at 5.96 µM; 1.9% of 30,000 active; AID 1259251; in the data active = inhibition above about 43%;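 also: 0% = median of compound wells and 100% = no enzyme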
AlphaScreen intf – interferes with AlphaScreen TruHits signal in ASK1 counter-screen | shares compounds with ASK1 inh | 20% of 220 active | AID 1159604 | IC50, µM | AlphaScreen TruHits beads, signal interference counterscreen;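 active = IC50 of 10 µM or lower in the counterscreen; inactive = IC50 above 10 µM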;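 also: loss of AlphaScreen light from TruHits beads alone with no ASK1 enzyme present; potency of signal reduction so a low IC50 flags an assay artifact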
Active calls of the source: *; i = inactive; x = no result given. Compounds with a hit are over-represented: about 2.5% of the library has one in this group of screens.

SMILES | ASK1 inh | ULK1 inh | others
COc1cccc(CNC(=O)c2cn3ccc(-c4ccncc4)cc3n2)c1 | 6 | -6
FC(F)(F)c1ccc(Cn2cnc3c(NC4CCN(Cc5ccccc5)CC4)nc(Nc4ccc(N5CCOCC5)cc4)nc32)cc1 | 40* | 6 | AlphaScreen intf=i
c1ccc(Nc2cc(-c3ccnc(Nc4ccc(N5CCOCC5)cc4)c3)nn2-c2ccccc2)cc1 | 41* | -14 | AlphaScreen intf=>19
CCCCCCCCCCCCOS(=O)(=O)O | x | 19
Cc1ccc(-c2ncn(-c3ccc(Nc4ncc5ccc(-c6cnn(C)c6)nc5n4)cc3)n2)cn1 | 11 | 6
Oc1ccc(CCNc2nc(N3CCN(c4ccccn4)CC3)nc3c2ncn3-c2ccsc2)cc1 | 39* | 2 | AlphaScreen intf=>21
CN(C)c1cccc(Nc2cc(Nc3ccccc3)ncn2)c1 | 37* | -1 | AlphaScreen intf=>22
Cc1cnc(-c2cccc(N)c2)nc1Nc1ccc(N2CCOCC2)cc1 | 51* | -10 | AlphaScreen intf=>18
O=C(Nc1ccc(N2CCOCC2)cc1)c1ccc2nc(Nc3ccc(N4CCOCC4)cc3)sc2c1 | 6 | 2
Cc1n[nH]c(C)c1-c1cc(F)cc(-c2ccnc(Nc3ccc(-n4cnc(N5CCOCC5)n4)cc3)n2)c1 | 48* | 13 | AlphaScreen intf=>19
COc1cc2nc(Nc3cccc(N(C)C)c3)nc(Nc3ccc(NC(C)=O)cc3)c2cc1OC | 55* | 5 | AlphaScreen intf=8.7*
CC(C)n1cnc2c(Nc3ccccc3)nc(Nc3ccc(N4CCOCC4)cc3)nc21 | 47* | 31 | AlphaScreen intf=>20
N[C@H](Cc1ccc(F)c(F)c1)c1nc2ccc(-c3ccncc3)cc2[nH]1 | 2 | -8
Cc1ncn(-c2ccc(Nc3ncc4cccc(-c5ccncc5)c4n3)cc2)n1 | 6 | -33
NC(C(=O)N1CC[C@H](C(=O)Nc2ccc3[nH]ncc3c2)C1)c1cccc(Br)c1 (some centres undefined) | -8 | 2
COc1cc(Nc2nc(Nc3ncccn3)nc3nc[nH]c23)cc(OC)c1OC | 8 | 7
Fc1cc(-c2nc(Nc3cccc(Cn4cccn4)c3)ncc2F)cc(N2CCOCC2)c1 | 12 | 21
CN(C)c1cccc(Nc2nccc(Nc3ccc4c(c3)OCO4)n2)c1 | 36* | -2 | AlphaScreen intf=i
NC(=O)c1cc2ccccc2cc1Nc1ccnc(Nc2ccc(N3CCOCC3)cc2)c1 | 36* | -2 | AlphaScreen intf=>19
COc1ccc(CCNc2nc(Nc3ccccc3)nc3c2ncn3C2CCCCC2)cc1 | 25 | 6
Cc1cccc(CC(=O)Nc2cnn(-c3ccc(C(=O)Nc4cccc(C(F)(F)F)c4)cc3)c2)c1 | -26 | -31
COc1cc(Nc2nc(N3CCN(c4ccccn4)CC3)nc3c2ncn3Cc2ccc(C(F)(F)F)cc2)cc(OC)c1OC | 27 | -16
Cc1noc(C)c1-c1nc(Nc2ccccc2)c2ncn(C3CCCCC3)c2n1 | -6 | 8
Cc1cc(NCCOc2ccccc2)nc(Nc2cccc(N(C)C)c2)n1 | 57* | 9 | AlphaScreen intf=6*
c1ccc(N2CCN(c3nc(Nc4ccc(N5CCOCC5)cc4)c4ncn(-c5ccsc5)c4n3)CC2)nc1 | 45* | -3 | AlphaScreen intf=>20
SMILES | ASK1 inh | ULK1 inh | others
CN1CCN(C(=O)c2ccc(-c3cccc(C(=O)NCc4cccnc4)n3)cc2)CC1 | 6 | 9
c1ccc(Nc2ccnc(N3CCc4ccccc4C3)n2)cc1 | 1 | -14
COc1ccc(CCNC(=O)c2csc(Nc3cc(OC)c(OC)c(OC)c3)n2)cc1 | 7 | 9
CCN(CC)C(=O)C1CCCN(c2nc(Nc3ccc(N4CCOCC4)cc3)c3ncn(Cc4ccc(C(F)(F)F)cc4)c3n2)C1 (centres undefined) | 56* | -17 | AlphaScreen intf=>20
Oc1ccc(CCNc2nc(NC3CCN(Cc4ccccc4)CC3)nc3c2ncn3Cc2ccc(C(F)(F)F)cc2)cc1 | 39* | -8 | AlphaScreen intf=>20
COc1ccc(-c2nc3ncnc(Nc4cc(OC)c(OC)c(OC)c4)c3[nH]2)cn1 | 45* | 6 | AlphaScreen intf=>18
COc1cc(Nc2nc(Nc3ccncn3)ncc2C)cc(OC)c1OC | 23 | 15
Nc1cc(Nc2cnccn2)ncn1 | 2 | 0
CCN(CC)C(=O)C1CCCN(c2nc(NCc3nc4ccccc4[nH]3)nc(N(CC)CC)n2)C1 (centres undefined) | -3 | -5
O=C(NCc1cccc(C(F)(F)F)c1)c1csc(Nc2ccc(N3CCOCC3)cc2)n1 | 26 | 11
CC(=O)Nc1ccc(-c2cn[nH]c2)cc1OC[C@@H]1CCCN1Cc1ccccc1 | -13 | -6
Cn1ncc2cc(Nc3ncc4ccc(-c5cn[nH]c5)cc4n3)ccc21 | 27 | 75*
O=C(Cc1ccc2c(c1)OCO2)Nc1cc(Nc2ccccc2-c2ncn[nH]2)c(C(F)(F)F)cn1 | -2 | -18
FC(F)(F)c1ccc(Cn2cnc3c(NCc4cccc(C(F)(F)F)c4)nc(N4CCN(Cc5ccc6c(c5)OCO6)CC4)nc32)cc1 | 29 | 15
CCN(CC)c1nc(NCCN(C(C)C)C(C)C)nc(Nc2cccc(N(C)C)c2)n1 | -3 | -6
CC(=O)Nc1ccc(NC(=O)c2ccnc(Nc3ccnn3C)c2)cc1 | -6 | 25
c1ccc(-c2cnc3ccc4ccncc4c3c2)cc1 | 6 | 7
Cn1nccc1-c1cc(F)cc(-c2ccnc(Nc3ccc(-n4cnc(C(F)(F)F)n4)cc3)n2)c1 | 29 | -8
c1ccc(CN2CCC(Nc3nccc(Nc4ccc5c(c4)OCO5)n3)CC2)cc1 | 10 | 1
NC(Cc1cc(I)c(Oc2ccc(O)c(I)c2)c(I)c1)C(=O)O (centres undefined) | x | -7
O=C1CCCN1CCn1cnc2c(NCc3nc4ccccc4[nH]3)nc(Nc3ncccn3)nc21 | -24 | 10
